“And” between values parts separate entries of the source, which are not always exact repeats. Equal entries are not always repeated. Records with an inconclusive call do not appear. The source made the active and inactive calls. Calls come from the whole dose curve; as a rule, active = well fitted inhibition curve with a large enough effect; inconclusive = small, poorly fitted or top-dose-only effect; inactive = no such curve, though single readings can be large or run the other way.
Test: Confirmatory qHTS for small molecule stabilizers of the endoplasmic reticulum resident proteome: Secreted ER Calcium Modulated Protein (SERCaMP) assay (AID 1508628); note: nearly all actives have a fitted effect of over 40% in size
Conditions: SERCaMP secreted luciferase ER calcium/proteostasis reporter; series mostly up to 76.3 µM
Excerpt: Assay Provider: Brandon K. Harvey Ph.D.
National Institute on Drug Abuse, National Institutes of Health, Baltimore, MD
Endoplasmic reticulum (ER) dysregulation is associated with human pathologies including neurodegenerative, cardiovascular, muscular, and diabetic conditions. Maintenance of ER calcium is critical for functions of the ER and its depletion can lead to loss of ER resident proteins, in a process termed exodosis. Therapeutic compounds capable of attenuating the redistribution of ER proteins under pathological conditions may slow or stop disease progression. To identify such compounds, we performed a quantitative high-throughput screen (qHTS) using the SERCaMP assay, which monitors secretion of ER resident proteins triggered by calcium depletion.
SERCaMP was initially developed as a reporter of ER calcium homeostasis using a Gaussia luciferase with a modified signal peptide and carboxy-terminus (GLuc-SERCaMP), modifications that confer secretion of the reporter in response to ER calcium depletion (Henderson et al., 2014). The assay was used to screen 9,501 compounds, including a collection of drugs approved by the FDA (US), EMA (EU), NHI (Japan), and HC (Canada) regulatory agencies (Huang et al., 2011). Since the SERCaMP reporter reflects the exodosis phenomenon (Trychta et al., 2018a), compounds identified in the screen have the potential to prevent exodosis by different mechanisms such as stabilizing ER calcium or augmenting ERS retrieval.
1. Henderson, M.J., Wires, E.S., Trychta, K.A., Richie, C.T., and Harvey, B.K. (2014). SERCaMP: a carboxy-terminal protein modification that enables monitoring of ER calcium homeostasis. Mol Biol Cell 25, 2828-2839.
2. Huang, R., Southall, N., Wang, Y., Yasgar, A., Shinn, P., Jadhav, A., Nguyen, D.T., and Austin, C.P. (2011). The NCGC pharmaceutical collection: a comprehensive resource of clinically approved drugs enabling repurposing and chemical genomics. Sci Transl Med 3, 80ps16.
3. Trychta, K.A., Back, S., Henderson, M.J., and Harvey, B.K. (2018a). KDEL Receptors Are Differentially Regulated to Maintain the ER Proteome under Calcium Deficiency. Cell Rep 25, 1829-1840 e1826.
SEQUENCE No. (1, 2, 3, etc.); […] (e.g., Cells, Incubation, Reagent, etc.); VALUE and DESCRIPTION.
1; Reagent; 5 uL; 1000 SH-SY5Y cells per wells
3; Compound; 23 nL; Control inhibitor / compound library
5; Reagent; 100 nM; Thapsigargin
7; Reagent; 1 uL; 0.5x coelenterazine
8; Detection; Luminescence; ViewLux imaging system
NOTES (numbers refer to sequence above)
1; SH-SY5Y human neuroblastoma cells stably expressing GLuc-SERCaMP (SH-SY5Y-GLuc-ASARTDL) cells were seeded in 1,536 well white tissue culture treated plates (Corning, Cat# 7464) in DMEM-high glucose-sodium pyruvate (ThermoFisher Scientific, Cat #10569) supplemented with 10% bovine growth serum (Hyclone), 10 U/ml penicillin (Gibco), 10 ug/ml streptomycin (Gibco), and 20 mM HEPES.
2; Assay plates were incubated for 5 hour at 37C in a humidified incubator containing 5% CO2.
3; qHTS libraries (23 nl, final concentrations of 1.53 uM, 7.67 uM, 38.3 uM) or controls (neutral control: DMSO, positive control: dantrolene) were added using a Kalypsis pin-tool Robotic System equipped with 1536 pinheads.
4; Cells were then incubated for 16 hours at 37C, 5% CO2.
5; Thapsigargin was added at 100 nM to deplete ER calcium stores.
6; Cells were incubated for 4 hour (37 °C, 5% CO2)
7; Gaussia luciferase in the medium was measured by adding 1 ul of 0.5x coelenterazine (final concentration 0.07x) prepared in Gaussia Luciferase Glow Assay Buffer (Pierce), without addition of the Cell Lysis Buffer Reagent.
8; Luminescence was measured using a ViewLux […] CCD imaging system (Perkin Elmer) equipped with clear filters. […] The same controls were also used for the calculation of the Z' factor, a measure of assay quality control, as previously described (Zhang et al., 1999). […]
Potency is the fitted concentration of half-maximal effect.

| SMILES | Potency |
| --- | --- |
| NC1(c2ccccc2)CCCCC1 | 56.2 µM (active) |
| C[C@@H]1C[C@@H]([C@H](O)CC2CC(=O)NC(=O)C2)C(=O)[C@@H](C)C1 | 0.224 µM (active) |
| CCCC[N+]1(C)[C@@H]2CC(OC(=O)[C@H](CO)c3ccccc3)C[C@H]1[C@@H]1O[C@@H]12 (some centres not stated) | inactive |
| c1cc2c(c(N3CCNCC3)c1)OCCO2 | inactive |
| CN1[C@@H]2CC[C@H]1CC(OC(=O)c1cc(Cl)cc(Cl)c1)C2 (some centres not stated) | inactive |
| CC[C@H](O)C(C[C@H](C)N(C)C)(c1ccccc1)c1ccccc1 | 50.1 µM (active) |
| Cc1c(Cl)c(=O)oc2cc(OP(=O)(OCCCl)OCCCl)ccc12 | inactive |
| Oc1ccc2[nH]cc(CCCCN3CC=C(c4ccccc4)CC3)c2c1 | 12.6 µM (active) |
| OC(c1ccccc1)(c1ccccc1)C1CCNCC1 | 15.8 µM (active) |
| CC(C)=CCN1CC[C@@]2(C)c3cc(O)ccc3C[C@@H]1[C@@H]2C | 28.2 µM (active) |
| NC(=O)OCCCc1ccccc1 | inactive |
| O=C1NCN(c2ccccc2)C12CCN(CCCOc1ccc(F)cc1)CC2 | 2.51 µM (active) and 3.16 µM (active) |
